Experimental data from PubChem BioAssay AID1918 (Vanderbilt High Throughput Screening Facility, 2009).
About 2,500 (1.9%) of roughly 130,000 compounds were called active. What follows is part of a selection rich in actives, with near analogues and random picks from the rest. A number with no mark means an inactive call.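 Rule for the calls: active = signal ratio slope over the read window, or its plate-corrected B-score, at least 3 SD from the plate mean, either direction; inactive = the rest.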

molecular target: ATP-sensitive inward rectifier potassium channel 1 (Homo sapiens) (UniProt P48048); assay: Kir1.1 channel activity modulation, library screen – cell-based, thallium flux, MLSMR library, primary screen (AID 1918); conditions: Tet-inducible ROMK, thallium flux fluorescence; at 10 µM; actives lie on both sides;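 note: B-score of the F/F0 ratio slope over 7 to 12 s after thallium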
Sequence (P48048 whole entry, looked up): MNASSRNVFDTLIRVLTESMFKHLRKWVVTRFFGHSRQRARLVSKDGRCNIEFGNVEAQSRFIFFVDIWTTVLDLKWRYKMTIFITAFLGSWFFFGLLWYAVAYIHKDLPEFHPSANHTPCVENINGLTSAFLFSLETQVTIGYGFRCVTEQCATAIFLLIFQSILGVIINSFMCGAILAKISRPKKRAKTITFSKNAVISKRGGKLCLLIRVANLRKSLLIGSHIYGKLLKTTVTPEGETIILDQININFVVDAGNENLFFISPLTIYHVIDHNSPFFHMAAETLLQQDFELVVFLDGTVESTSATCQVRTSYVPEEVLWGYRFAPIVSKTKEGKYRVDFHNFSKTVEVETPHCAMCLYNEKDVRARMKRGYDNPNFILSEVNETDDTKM

| Compound | B-score |
| --- | --- |
| O=C(C(Cl)Cl)N1CCN(c2ccccn2)CC1 | 0.591 |
| Cn1c(CNc2nc(-c3ccccc3)cs2)nnc1SCC(=O)c1ccccc1 | -4.43 (active) |
| CCN(CC)S(=O)(=O)c1ccc(NC(=O)c2cccnc2Cl)c(NC(=O)c2cccnc2Cl)c1 | 0.845 |
| COc1cccc(NCCC(=O)c2cccc([N+](=O)[O-])c2)c1 | 1.54 |
| CC1CCCN(S(=O)(=O)c2ccc(C(=O)Nc3nnc(-c4ccncc4)o3)cc2)C1 (stereo not drawn) | 0.153 |
| CCC(=O)Nc1sc(C(=O)Nc2ccccc2)c(C)c1C(=O)OC | -1.11 |
| CCOC(=O)c1sc(=S)n2c1[nH]c(=O)c1ccc(C(=O)OC)cc12 | 6.64 (active) |
| O=C(Nc1ccccc1-c1ccccc1)c1cccs1 | -3.72 (active) |
| CCC(c1nnnn1C1CCCC1)N(Cc1cccs1)Cc1cc2cccc(C)c2[nH]c1=O (stereo not drawn) | -3.89 (active) |
| COc1cc(/C=C/C(=O)OCC(=O)NC(=O)NCc2ccccc2)ccc1OCC#N | 0.107 |
| CCC1(C)Cc2c(sc3[nH]c(=S)n(Cc4ccccc4)c(=O)c23)CO1 (stereo not drawn) | 5.27 (active) |
| Cc1ccc(C(=O)N/C(=C\c2ccco2)C(=O)NC2CCS(=O)(=O)C2)cc1 (stereo not drawn) | 0.484 |
| COc1ccc(NC(=O)C(C)SCc2ccccc2)cc1 (stereo not drawn) | 0.339 |
| CCOC(=O)c1ccc(N2C(=O)CC(N3CCN(C(=O)c4ccccc4)CC3)C2=O)cc1 (stereo not drawn) | -0.67 |
| COc1ccc(C2=CC(c3cccc(OC)c3)n3nnnc3N2)cc1 (stereo not drawn) | -4.22 (active) |
| COc1ccc(CC2(CO)CCN(Cc3cnn(C)c3)CC2)cc1 | 0.221 |
| Cc1cs/c(=N\N=C\c2ccc(O)cc2)n1Cc1ccco1 | -2.07 |
| O=C(CSc1nc2ccccc2o1)N/N=C/c1ccccc1C(=O)O | 0.754 |
| COc1ccccc1CC(NC(C)=O)C(=O)NC1CCN(C(=O)Nc2ccccc2Cl)CC1 (stereo not drawn) | -0.0342 |
| O=C(Nc1ccccc1Cl)/C(Cl)=C(\Cl)S(=O)c1ccccc1 (stereo not drawn) | -4.2 (active) |
| Cc1noc(C)c1C(=O)OCC(=O)/C=C1\N(C)c2ccccc2C1(C)C | -0.053 |
| CN(C)/C=C(/C(=O)c1ccccc1)S(=O)(=O)c1ccc(Cl)cc1 | -0.0973 |
| S=c1[nH]nc(-c2cccnc2)n1/N=C/C(Cl)=C\c1ccccc1 | -3.13 (active) |
| CCN(CC)S(=O)(=O)c1ccc(Cl)c(NC(=O)c2ccncc2)c1 | -0.305 |

| Compound | B-score |
| --- | --- |
| COC(=O)Cn1cc(/C=C/[N+](=O)[O-])c2ccccc21 | -8.61 (active) |
| COc1ccc(S(=O)(=O)N2CCCCCC2)cc1C(=O)OCC(=O)Nc1cc(C)on1 | 0.559 |
| CCOC(=O)c1sc(NC(=O)COc2ncnc3ccccc23)c(C(=O)OCC)c1C | 0.196 |
| CCOC(=O)Cn1c(N)c(C(=O)OC)sc1=S | -0.216 |
| COCc1c(N)c(C)nc(Cl)c1C#N | 0.228 |
| CCOc1cc(C(=O)N2CCc3cc(OC)c(OC)cc3C2)ccc1OC(F)F | 4.09 (active) |
| Oc1c(C=Nc2cccc3nsnc23)ccc2ccccc12 | -0.773 |
| COc1ccc(CC(=O)Nc2cc(S(=O)(=O)N3CCCCC3)ccc2N2CCN(C)CC2)cc1 | 0.269 |
| O=C(Nc1cccnc1)c1ccc(Cl)c([N+](=O)[O-])c1 | 0.478 |
| Cn1c(-c2ccccc2)c[n+]2c1CCCCC2 | 0.591 |
| COc1ccc(C(=O)NC2CCN(C(=S)NCCc3ccccc3)CC2)cc1 | -0.464 |
| O=C(Cc1ccc(Br)cc1)N1CCN(c2ccccn2)CC1 | -2.13 (active) |
| O=C(NCc1nnc(SCC(=O)N2CCC(Cc3ccccc3)CC2)o1)c1ccco1 | -0.765 |
| CN(c1ccccc1)c1ccc(/C=c2\s/c(=C(/C#N)C(=O)C(C)(C)C)n(Cc3ccco3)c2=O)cc1 | -5.56 (active) |
| CC(=O)c1cccc(CN2CCC(CO)(Cc3ccccc3)CC2)c1 | -0.319 |
| O=C(/C=C/c1ccc(N2CCOCC2)cc1)c1ccccc1 | -3.77 (active) |
| O=C1C(=O)N(c2ccccc2)c2ccccc21 | 3.08 (active) |
| COc1ccccc1N1CCN(C(=O)c2ccc(Cl)c(S(=O)(=O)N3CCCC3)c2)CC1 | -0.388 |
| CCC(CC)c1nnc(NC(=O)c2nn(C)c(=O)c3ccccc23)s1 | -0.146 |
| Cc1cccc(Oc2c([N+](=O)[O-])c(=O)n(C)c3ccccc23)c1 | -2.67 (active) |
| COc1cccc(NC(=S)N(Cc2ccc(C)cc2)Cc2ccccn2)c1 | 0.0921 |
| CN(C)C(=O)c1cccn(Cc2cccc(C(F)(F)F)c2)c1=O | 0.481 |
| Cc1cccc2cc(C#N)c(N3CCCC3)nc12 | -0.0822 |
| CN(C)c1nc(-c2cccnc2)nc(-c2ccc(Cl)cc2)c1C#N | -1.03 |

| Compound | B-score |
| --- | --- |
| CCCCCCCNc1nc(Cl)nc(NCCO)n1 | -0.271 |
| O=C(/C=C/c1ccc(Cl)c([N+](=O)[O-])c1)c1cccnc1 | -6.38 (active) |
| Cc1ccc(C(NC(=O)N2CCCC2)C(Cl)(Cl)Cl)cc1F (stereo not drawn) | 0.515 |
| C=CCn1c(COc2ccc(F)cc2)nnc1SCC(=O)Nc1cccc(S(N)(=O)=O)c1 | 0.118 |
| NC(=O)c1ccccc1N(Cc1ccccc1)S(=O)(=O)c1ccccc1 | 3.2 (active) |
| CC(Sc1nnnn1C1CCCCC1)C(=O)O (stereo not drawn) | 0.253 |
| Cc1nccc(-c2ccc(-n3c(C)ccc3C)cc2)n1 | -1.01 |
| Nc1nnn(CC(=O)N/N=C/c2ccc(O)cc2)n1 | 0.102 |
| COC(=O)N/N=C/c1cn(CCCOc2ccc(C)cc2)c2ccccc12 | 0.506 |
| Cc1nc(COc2cccc(Cl)c2)sc1C(=O)/C=C/N(C)C | -0.0177 |
| COCCNC(=O)c1ccc(-n2c(SCc3cccnc3)nc3ccccc3c2=O)cc1 | -0.255 |
| CC(C)OCCCNC(=O)C1CC(=O)N(C2CCCCCCC2)C1 (stereo not drawn) | -0.488 |
| C=CCNC(=O)COC(=O)CNC(=O)c1cc(Cl)cc([N+](=O)[O-])c1 | 0.319 |
| COc1cccc(C2Nc3cccc4cccc(c34)N2)c1 | -0.051 |
| Cc1ccc([N+](=O)[O-])c(OCCCNCC(C)O)c1 (stereo not drawn) | -0.00821 |
| O=C1c2ccccc2C(=O)N1c1ccccc1S(=O)C(F)(F)F (stereo not drawn) | -0.708 |
| Cc1cc(/C=N/NC(=O)c2cccnc2)c(C)n1CC(C)C | 1.51 |
| CC(C)(C)NC(=O)NC(=O)COC(=O)Cc1c(F)cccc1Cl | -0.0671 |
| COc1ccccc1C(c1nnnn1CC1CCCO1)N1CCN(c2ccccc2)CC1 (stereo not drawn) | -0.18 |
| COc1cccc(CC(=O)N2CCCC(CCC(=O)N3CCN(c4ccccn4)CC3)C2)c1 (stereo not drawn) | 0.339 |
| Cc1cccc(OP(=O)(Nc2c(C)n(C)n(-c3ccccc3)c2=O)Oc2cccc(C)c2)c1 | -0.868 |
| O=c1[nH]n2c(-c3ccccc3)nc(O)c2c2ccccc12 | 2.45 |
| CCOC(=O)CSc1ccccn1 | -0.519 |
| O=C(Cc1ccccc1Cl)N1CCN(c2ccccn2)CC1 | -4.7 (active) |

| Compound | B-score |
| --- | --- |
| c1ccc(-n2nnnc2-c2cccnc2)cc1 | 0.982 |
| Cc1c(NC(=O)Nc2ccccc2)cccc1[N+](=O)[O-] | 1.03 |
| CN1CCN(c2ccc(S(=O)(=O)N3CCCCC3)cc2NC(=O)Cc2ccccc2F)CC1 | -4.06 (active) |
| Cc1ccc(N(C(=O)c2ccc(S(=O)(=O)N(C)C)cc2)C2C=CS(=O)(=O)C2)cc1 (stereo not drawn) | -0.406 |
| Cc1nc2ccccc2cc1C(=O)N/N=C/c1ccc([N+](=O)[O-])cc1 | -0.145 |
| Cc1cccc2cc(CN(Cc3ccc4c(c3)OCO4)Cc3nnnn3C3CCCC3)c(=O)[nH]c12 | 0.0136 |
| Fc1ccc2[nH]c3c(N4CCSCC4)ncnc3c2c1 | -5.22 (active) |
| CCS(=O)(=O)C1=NSC2=NC(=O)/C(=C\c3cc(C)n(-c4cccc(OC)c4)c3C)C(=N)N21 | 1.02 |
| CCOC(=O)c1c(NC(=O)CCl)sc(C(=O)N(CC)CC)c1C | 1.96 (active) |
| Cc1cc(C)c(C(N)=O)c(Cl)n1 | 0.133 |
| O=C(N/N=C/c1ccc(OCC2COCCO2)cc1)c1ccc(Br)cc1 (stereo not drawn) | 0.0877 |
| CNC(=O)C(=O)N/N=C/c1ccccn1 | 1.14 |
| CCOC(=O)c1sc(=S)n(-c2cccc(OC)c2)c1N | -0.158 |
| COc1ccc(CCNC(=O)CC2SC(=Nc3cc(C)cc(C)c3)NC2=O)cc1OC (stereo not drawn) | -0.14 |
| O=C(NC1CC1)C1CCCN(C(=O)NC2CCCCC2)C1 (stereo not drawn) | 0.0365 |
| O=C(NC1CCCC1)C(c1ccccn1)N(C(=O)c1csnn1)C1CCCC1 (stereo not drawn) | 0.761 |
| COc1ccc(CCNC(=O)CSc2nnc(CNC(=O)c3cccs3)o2)cc1OC | -0.208 |
| CCC(C(=O)Nc1ccc(C(C)C)cc1)c1ccccc1 (stereo not drawn) | -0.192 |
| O=S(=O)(c1ccc2c(c1)OCCO2)N1CCc2ccccc21 | 0.399 |
| COC(=O)c1ccc(NCC(=O)N2CCCCCC2)cc1 | -0.512 |
| CCN(CC)CC1(O)CCN(C(=O)c2ccc(Cl)c(Cl)c2)CC1 | 0.898 |
